From PubChem
Anthrax LF prot = inhibitors of Bacillus anthracis lethal factor protease; multiplex microsphere protease cleavage assay, LF; inhibition, % at 10 µM; hit rate 0.12% among 360,000; AID 588501; note: plate controls were buffer without enzyme for full effect and enzyme alone for no effect
Target sequence (P15917 whole entry, looked up): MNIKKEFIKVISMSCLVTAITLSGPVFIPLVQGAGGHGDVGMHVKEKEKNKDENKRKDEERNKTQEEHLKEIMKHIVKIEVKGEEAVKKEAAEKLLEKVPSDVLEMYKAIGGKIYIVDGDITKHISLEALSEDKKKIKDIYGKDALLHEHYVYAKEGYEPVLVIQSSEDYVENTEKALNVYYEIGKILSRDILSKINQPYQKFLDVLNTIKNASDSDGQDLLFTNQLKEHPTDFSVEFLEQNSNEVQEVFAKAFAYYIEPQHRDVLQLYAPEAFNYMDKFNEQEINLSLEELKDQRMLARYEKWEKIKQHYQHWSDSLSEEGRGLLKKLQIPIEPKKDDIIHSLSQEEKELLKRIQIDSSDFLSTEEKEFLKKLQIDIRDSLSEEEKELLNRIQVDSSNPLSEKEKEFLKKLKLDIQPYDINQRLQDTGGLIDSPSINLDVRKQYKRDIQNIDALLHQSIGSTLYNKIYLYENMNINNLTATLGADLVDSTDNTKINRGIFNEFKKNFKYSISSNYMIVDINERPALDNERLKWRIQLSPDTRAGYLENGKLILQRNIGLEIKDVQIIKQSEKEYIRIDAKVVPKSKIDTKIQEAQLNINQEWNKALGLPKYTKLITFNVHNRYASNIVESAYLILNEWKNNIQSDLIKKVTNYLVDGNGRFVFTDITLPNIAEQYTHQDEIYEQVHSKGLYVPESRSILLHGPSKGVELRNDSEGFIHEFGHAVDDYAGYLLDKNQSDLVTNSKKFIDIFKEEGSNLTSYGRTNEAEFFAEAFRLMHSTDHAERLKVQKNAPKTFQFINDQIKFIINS
MazEF act = increases E. coli MazEF RNase cleavage of RNA | P0AE70 | FAM/BHQ RNA-DNA oligo cleavage fluorescence, 5 h | activation, % at 20 µM | hit rate 0.32% among 350,000 | AID 504720; in the data active = activation above about 50%
Autofluor counter = counter-screen for toxin protease inhibitors: compound fluorescence. compound autofluorescence counterscreen, microsphere flow cytometry; stronger effect = higher value. fluorescence intensity (concentration not given with the values). hit rate 3.1% among 360,000; in the data active = fluorescence intensity above about 16000; inconclusive = no clear call, values can overlap the other calls
BoNT A protease = inhibitors of Botulinum neurotoxin A light chain protease | multiplex microsphere protease substrate cleavage, flow cytometry | inhibition, % at 10 µM | AID 588499 | hit rate 0.17% among 360,000; note: plate controls were buffer without enzyme for full effect and enzyme alone for no effect
VHR inh abs = inhibitors of human VHR1 phosphatase (DUSP3); P51452; recombinant VHR phosphatase, pNPP absorbance; inhibition, % at 13.3 µM; hit rate 0.52% among 290,000; in the data active = inhibition above about 50%
BoNT-F LC inh = blocks Botulinum neurotoxin F light chain protease | inhibition, % at 10 µM | Multiplex microsphere protease cleavage assay, flow cytometry | hit rate 0.22% among 360,000 | AID 588497; in the data active = inhibition above about 35%, passing the limit was not always enough; inconclusive = no clear call, values can overlap the other calls; note: plate controls were buffer without enzyme for full effect and enzyme alone for no effect
Starred values were filed as active, the others as inactive; ? = inconclusive; . = not tested or not shown; + = active, no number. In the library only some 4.1% were active in any assay of this set; here they are far more common. Cut-off read from the data, not from the text of the source, unless noted: active = inhibition above about 30%; inconclusive = no clear call, values can overlap the other calls; inactive = below that.

SMILES	Anthrax LF prot	MazEF act	Autofluor counter	BoNT A protease	VHR inh abs	BoNT-F LC inh
COc1cccc(-c2c(NC(=O)c3ccco3)n(-c3ccc(C)cc3)nc(C)c2=O)c1	-2	-2	16965*	-1	26	-3
CCn1c(SCC(=O)Nc2cc(C)on2)nnc1-c1cccnc1	-2	1	20847*	-1	25	-2
Cc1cccc2nc(C(=O)Nc3cccc(C(=O)NC4CC4)c3)cn12	-1	5	3964	0	.	0
Cc1cc2nc(-c3ccc(F)cc3)c(CC3CCCCC3)n2c(C)c1Br	-4	.	6005	0	.	0
CCn1cc(C(=O)NCCCOC)c(=O)c2cc(S(=O)(=O)N3CCC(C)CC3)ccc21	-4	-1	4126	1	21	-1
CC(C)c1ccc(NC(=S)NCc2cccs2)cc1	-2	-1	21787*	-4	14	-6
CCOC(=O)c1c(C)[nH]c(C(=O)OCc2nc3ccsc3c(=O)[nH]2)c1C	-9	-8	3867	0	.	-6
O=C(CCN1CCOCC1)Nc1c(-c2ccccc2)c2cc(Br)ccc2[nH]c1=O	-1	-3	8071	1	-8	9
COc1ccc(N2CCN(C(c3cc4cc(C)ccc4[nH]c3=O)c3nnnn3Cc3ccccc3)CC2)cc1 (stereo not drawn)	-3	1	20480*	0	8	-2
CSc1ccccc1C(=O)Nc1cccc(C)c1	-4	1	17403*	?	-12	11
CC(=O)Nc1ccc(S(=O)(=O)Nc2nc3ccccc3nc2N2CCCCCC2)cc1	-2	-5	23055*	?	9	1
Cc1noc(C)c1COc1ccc(C(=O)N2CCCC(C(N)=O)C2)cc1 (stereo not drawn)	-2	5	6246	-1	10	-3
COc1ccc(OC)c(N=Cc2c(O)c3ccccc3oc2=O)c1	19	78*	3571	-5	8	?
COCCC(=O)N1CCC(n2nccc2NC(=O)CCc2ccccc2)CC1	-2	4	6118	-2	5	-6
Nc1c(C(=O)O)sc2nc3c(cc12)CCCC3	?	12	3851	2	25	10
C(=N\Nc1nc(N2CCOCC2)nc(N2CCOCC2)n1)/c1cccnc1	2	-2	22356*	0	17	0
COc1ccc(C(=O)Nc2ncccc2C)cc1S(=O)(=O)N1CCOCC1	.	3	.	.	.	.
O=S(=O)(c1cc(Cl)ccc1Cl)N1CCNCC1	-2	0	20984*	-5	33	-11
Cc1occc1-c1nc(-c2ccncc2)no1	-2	-7	21018*	3	-14	3
CCOC(=O)/C=C1\Nc2ccccc2OC1=O	-2	2	2499	-1	26	3
COc1cc(NC(=O)CSc2nc3ccccc3c(=O)n2C)ccc1NC(=O)c1ccco1	-12	5	17911*	12	21	17
N#Cc1cc(NCC2CCCO2)c([N+](=O)[O-])cc1C#N (stereo not drawn)	1	7	2440	0	-2	4
CCOc1ccccc1C=C1SC(=S)N(CC)C1=O	3	0	3880	2	.	2
O=C(NCCN1CCCCC1)c1ccc(F)cc1Cl	-5	-2	3927	1	4	-7
CCc1noc(C)c1C(=O)N1CCN(S(=O)(=O)c2ccc(Br)cc2Cl)CC1	.	-5	.	.	.	.
SMILES	Anthrax LF prot	MazEF act	Autofluor counter	BoNT A protease	VHR inh abs	BoNT-F LC inh
COC(=O)COc1ccc(S(=O)(=O)NCCC2=CCCCC2)cc1C	-1	-7	22566*	-7	-8	-9
O=C1NC(=O)C2(Cc3ccccc3N3CCCC32)C(=O)N1Cc1ccccc1 (stereo not drawn)	-3	0	19390*	?	-2	3
N#Cc1ccccc1Cn1c(-c2cscn2)nc2ccccc21	-1	9	22811*	?	16	-3
CCOc1ccccc1/C=c1\sc2ncnn2c1=O	-4	-4	21270*	?	47	0
O=C1CCC(c2ccccc2)N1C(=O)c1cccnc1 (stereo not drawn)	-2	5	23368*	-1	4	1
COc1ccc(C2(CNC(=O)c3ccc(OC)c([N+](=O)[O-])c3)CCOCC2)cc1OC	0	-8	21598*	?	13	4
Cc1nc(N2CCN(C(=O)c3ccco3)CC2)nc2c1C(=O)CC(C)C2 (stereo not drawn)	0	-1	5418	-1	18	-4
CNc1ncnc2c1ncn2[C@H]1CN(Cc2cccnc2)C[C@@H](CO)O1	1	.	2890	0	.	0
N#C/C(=C\c1ccc(-c2ccc(F)cc2)o1)C(=O)Nc1nc(-c2cccs2)cs1	3	128*	2530	1	-9	1
COCCNC(=O)C1(C)CCN(Cc2csc(-c3ccc(Cl)cc3)n2)C1 (stereo not drawn)	-1	.	3861	0	.	-5
COC(=O)CNC(=O)COc1ccccc1	2	-6	2518	0	10	1
OCc1cn(-c2ccc(Cl)cc2)nn1	-4	7	4706	-1	6	-2
COc1ccc(C(=O)/C(C#N)=N/Nc2ccc([N+](=O)[O-])cc2)cc1	2	3	6602	-4	71*	-12
CCC(Sc1ncccc1C(=O)OCCN1CCCC1=O)C(=O)NCc1ccco1 (stereo not drawn)	-7	4	20951*	6	30	8
COc1ccccc1NC(=O)CSc1nnc(CC(=O)Nc2cccc(C(F)(F)F)c2)n1C	-1	11	20559*	-3	19	-5
COCc1cc(C)nc(Nc2ccccc2C)c1C#N	0	-4	20149*	?	-10	2
CCCCC1CC1C(=O)Nc1ccc(OC)c(OC)c1 (stereo not drawn)	0	-2	16567*	0	-9	-3
COc1ccc2c(c1)c1nc3ccccc3nc1n2CC(=O)OC(C)C	-7	370*	7658	4	12	13
CCOc1ccc(C(=O)NC(C)(C)CC)cc1	7	-9	3792	-1	12	-6
CCC(Cc1ccccc1)NS(=O)(=O)c1ccc2c(c1)NC(=O)C(C)S2 (stereo not drawn)	0	6	5699	0	20	-3
Cc1nn(Cc2ccccc2)c(Cl)c1C(=O)NCCc1ccccc1	-2	-3	2109	0	-2	-4
CC(OC(=O)C1=COCCO1)C(=O)Nc1ccc(Cl)cn1 (stereo not drawn)	2	2	5634	4	.	12
CN1CCN(S(=O)(=O)c2ccc(-c3ccccc3)cc2)CC1	2	-7	22073*	1	20	3
COc1ccc(-c2oc3c(c2C#CCCCCO)C(OCCO)CC3)cc1 (stereo not drawn)	-2	.	5322	0	.	-6
CC1(C)CC(=O)C(C2(O)C(=O)N(Cc3ccccc3)c3ccccc32)CO1 (stereo not drawn)	-1	3	22533*	?	3	-1
CN(CC(=O)O/N=C(\N)c1cccc([N+](=O)[O-])c1)S(=O)(=O)c1ccccc1	-1	1	17118*	-5	-16	-7
Cc1ccc(-n2c([S-])c(C(=O)Nc3ccc(OC(F)F)cc3)[n+]3ccc(C(=O)NCCO)cc23)cc1C	20	-11	4775	51*	9	2
